Laboratory results reported in PubChem BioAssay (NCATS).
Inconclusive results are not listed. Where a call stands in place of a potency, no number is given. Values without a mark were called inactive. Calls of active or inactive are those of the source. Calls come from the whole dose curve; as a rule, active = well fitted cell-killing curve with a large enough effect; inconclusive = small, poorly fitted or top-dose-only effect, or effect the other way; inactive = flat fitted curve, though single readings scatter. *1 amine or outer side, *2 acyl side, *3 side chain or, on linkers, in order; H or OH if unused. Where a SMILES comes first, the peptide text is derived from it. Bridges are numbered along the chain shown (N, C = ends). [ ]: non-standard residue; d: D form. The star is where a group is joined. ξ: configuration not given here. X10 = NC1=NCCC(C(N[*:1])C(=O)[*:2])N1; ΔAla(3-NHCONH2) = NC(=O)NC=C(N)C(=O)O; pGlu = O=C1CC[C@@H](C(=O)O)N1; ξβ3hOrn = NCCCC(N)CC(=O)*; Dap = NC[CH](N)C(=O)O

Assays:
Tov-21-G = test: Primary qHTS to identify gynecologic anti-cancer compounds using libraries of approved drugs and bioactive compounds (AID 1345084); conditions: Gynecologic cancer cell panel viability, ATPlite luminescence, 48 h; series mostly up to 57.5 µM; note: nearly all actives have a fitted effect of over 55% in size
Method in brief: (§1)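 In this quantitative HTS, cell killing is estimated from loss of ATP-dependent luciferase light. Cells see five compound concentrations over a 48 h exposure.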

Tov112D = test: as above; conditions: Gynecologic cancer cell panel viability, ATPlite luminescence, 48 h; series mostly up to 57.5 µM
Method in brief: as §1

Structure (SMILES)	Potency (Tov-21-G)	Potency (Tov112D)	activity change, negative = cytotoxicity (Tov-21-G)	activity change, negative = cytotoxicity (Tov112D)
CN1N=C(C(N)=O)CCC1=O	inactive	inactive	–	–
CC(C)C(=O)Nc1cccc(C2CN3CCSC3=N2)c1 (configuration not stated)	inactive	inactive	–	–
COC(=O)c1cc(Cl)c(NC(C)=O)cc1OC	inactive	inactive	–	–
COC(=O)CCCCC(CCSS/C(CCO)=C(\C)N(C=O)Cc1cnc(C)nc1N)SC(C)=O (configuration not stated)	inactive	inactive	–	–
O=C1CC2(CCCC2)CC(=O)N1	inactive	inactive	–	–
Cc1sccc1Br	inactive	inactive	–	–
Nc1nc(=O)n([C@@H]2O[C@H](CO)[C@@H](O)[C@@H]2F)cc1I	inactive	inactive	–	–
CCCCCCn1c(=O)c2c(ncn2C)n(C)c1=O	inactive	inactive	–	–
Cc1ccc(CCn2c3c(c4cc(Cl)ccc42)CN(C)CC3)cn1	inactive	inactive	–	–
CCCc1ncc(C(=O)O)s1	inactive	inactive	–	–
COCCOCC(OC)OC	inactive	inactive	–	–
CC1(C)O[C@@H]2C[C@H]3[C@@H]4C[C@H](F)C5=CC(=O)C=C[C@]5(C)[C@@]4(F)[C@@H](O)C[C@]3(C)[C@]2(C(=O)CO)O1	inactive	inactive	–	–
C/C(=C(/OCCOc1ccc(Cl)cc1)c1ccc(Cl)cc1Cl)n1ccnc1	inactive	inactive	–	–
CCN(CC)CC(=O)Nc1c(C)cccc1C(=O)OC	inactive	inactive	–	–
Cc1onc(-c2ccccc2)c1C(=O)Cl	inactive	inactive	–	–
CCCOc1ccc2c(c1)CC[C@@H]1[C@@H]2CC[C@]2(C)C(OC)CC[C@@H]12 (some centres not stated)	inactive	inactive	–	–
CSCC[C@H](NC(=O)[C@H](Cc1c[nH]c2ccccc12)NC(=O)CCNC(=O)OC(C)(C)C)C(=O)N[C@@H](CC(=O)O)C(=O)N[C@@H](Cc1ccccc1)C(N)=O	inactive	inactive	–	–
CC(C)C(=O)OCc1cccc(OC(=O)[C@@H]2N3C(=O)[C@@H](NC(=O)Cc4ccccc4)[C@H]3SC2(C)C)c1	inactive	inactive	–	–
CCNC(=O)[C@@H]1CCCN1C(=O)[C@H](CCCN=C(N)N)NC(=O)[C@H](CC(C)C)NC(=O)CNC(=O)[C@H](Cc1ccc(O)cc1)NC(=O)[C@H](CO)NC(=O)[C@H](Cc1c[nH]c2ccccc12)NC(=O)[C@H](Cc1cnc[nH]1)NC(=O)[C@@H]1CCC(=O)N1 ([pGlu]HWSYGLRP-NHEt)	inactive	inactive	–	–
NCCCC(N)CC(=O)NCC1NC(=O)C(CO)NC(=O)C(N)CNC(=O)C(C2CCN=C(N)N2)NC(=O)C(=CNC(N)=O)NC1=O (stereo not drawn) (H-[Dap]S[Dap](ξβ3hOrn)[ΔAla(3-NHCONH2)][X10]; lactam 1-C; configuration not given here)	–	–	4.2% [at 0.462 µM]	4.39% [at 0.462 µM]
CC(=O)[C@H]1CC[C@H]2[C@@H]3C=CC4=CC(=O)CC[C@@]4(C)[C@@H]3CC[C@]12C	inactive	inactive	–	–
O=C(CCOCCOCCOCCOCCC(=O)Nc1c(I)cc(I)c(C(=O)O)c1I)Nc1c(I)cc(I)c(C(=O)O)c1I	inactive	inactive	–	–
C[C@H]1C[C@H]2[C@@H]3CCC4=CC(=O)C=C[C@]4(C)[C@H]3C(=O)C[C@]2(C)[C@@]1(O)C(=O)CO	inactive	inactive	–	–

Structure (SMILES)	Potency (Tov-21-G)	Potency (Tov112D)	activity change, negative = cytotoxicity (Tov-21-G)	activity change, negative = cytotoxicity (Tov112D)
COC(=O)C1=CO[C@@H](O)[C@@H]2C(CO)=CC[C@H]12	inactive	inactive	–	–
CCCCCOc1ccccc1/C(=C\SC)n1ccnc1	inactive	inactive	–	–
COc1cc(S(N)(=O)=O)cc(C(=O)O)c1OC	inactive	inactive	–	–
CCCC(=O)Nc1ccc(O)c(C(C)=O)c1	inactive	inactive	–	–
O=[N+]([O-])c1ccc(-c2nc(-c3ccc(F)cc3)c(-c3ccncc3)[nH]2)cc1	inactive	inactive	–	–
CCCCCCCCCCCCCCCCCCN(C)C	inactive	inactive	–	–
CC(=O)O[C@H]1CC[C@@]2(C)C(=CC[C@@H]3[C@@H]2CC[C@]2(C)C(C(C)=O)=CC[C@@H]32)C1	inactive	inactive	–	–
CCC(=O)O[C@]1(C(=O)COC)[C@@H](C)C[C@H]2[C@@H]3CCC4=CC(=O)C=C[C@]4(C)C3(F)[C@@H](O)C[C@@]21C (some centres not stated)	inactive	inactive	–	–
CC1(C)OC(=O)Nc2ccc(Br)cc21	inactive	inactive	–	–
O=C1NC(c2ccccc2)(c2ccccc2)C(=O)N1COP(=O)(O)O	inactive	inactive	–	–
CCC(=O)O[C@H]1[C@H](O[C@@H]2[C@@H](C)[C@H](O[C@H]3C[C@@](C)(OC)[C@@H](O)[C@H](C)O3)[C@@H](C)C(=O)O[C@H](CC)[C@@](C)(O)[C@H](O)[C@@H](C)C(=O)[C@H](C)C[C@@]2(C)O)O[C@H](C)C[C@@H]1N(C)C	inactive	inactive	–	–
COCCc1ccccn1	inactive	inactive	–	–
CO/N=C(\C(=O)O)c1csc(NC(=O)CCl)n1	inactive	inactive	–	–
CCN1CCN(c2cc(-c3ccc(F)cc3)c3c(n2)CCCCCC3)CC1	inactive	inactive	–	–
Nc1ccc([N+](=O)[O-])c(C(F)(F)F)c1	inactive	inactive	–	–
COC(=O)c1cc(S(N)(=O)=O)ccc1OC	inactive	inactive	–	–
CC(C)NCCCC1(C(N)=O)c2ccccc2-c2ccccc21	inactive	inactive	–	–
O=C(O)C(=O)Nc1cccc(-c2nn[nH]n2)c1	inactive	inactive	–	–
COc1c(N2C[C@@H]3CCCN[C@@H]3C2)c(F)cc2c(=O)c(C(=O)O)cn(C3CC3)c12	inactive	inactive	–	–
C=CCNc1nc(NCC=C)nc(N2CCN(C(c3ccc(F)cc3)c3ccc(F)cc3)CC2)n1	inactive	inactive	–	–
Fc1ccc(C(c2ccc(F)cc2)N2CCNCC2)cc1	inactive	inactive	–	–
CCOC(=O)c1ccc(O)c(O)c1	inactive	inactive	–	–
CNC(=O)c1cnn(-c2nc(N)c3ncn([C@@H]4O[C@H](CO)[C@@H](O)[C@H]4O)c3n2)c1	inactive	inactive	–	–
